Results published in ChEMBL document CHEMBL3988442, “University of Dundee, Small-Polar-MMV Screening Library” (2021).
Out of some 48,000 compounds screened, about 13,000 (27%) showed an effect of 50% or more. Some of the results follow.

System: Wolbachia pipientis
Assay: Anti-Wolbachia Cell-Based Screen
Type: functional
Set-up: scale not given: in the data most compounds retested in dose-response had high values
Conditions: 5 µM

SMILES	Percent Effect
CN(C)Cc1nn(C)c2c1CN(C(=O)Nc1cccc(F)c1)C2	-15.2%
Cn1ncc2ccc(C3CCCN(C(=O)Cc4cccs4)C3)nc21 (stereo not given)	73.59%
CCOc1ccnc(N2CCN(C(=O)c3cccc(C#N)c3)CC2)n1	3.478%
CS(=O)(=O)NC1CCCN(Cc2ccc(OCc3ccccn3)cc2)C1 (stereo not given)	2.735%
O=C(C1CCCC1)N1C[C@@H]2CCN(c3cnccn3)C[C@@H]2C1.O=C(O)C(F)(F)F	80.73%
OC1(CN2CCCC2)COCCN(c2nnc(-c3ccccc3)s2)C1 (stereo not given)	-13.1%
Cc1nc(N)ncc1C(=O)N1CCCC(CCc2ccc(F)cc2)C1 (stereo not given)	102.6%
Cn1cccc1C(=O)N1C[C@@H]2COC[C@]2(CNS(C)(=O)=O)C1	-3.959%
CC1(C)CCN(Cc2ccccc2-c2nc(C(C)(C)C)cc(=O)[nH]2)C1	-0.3128%
O=C(NCC(Cc1cccc(F)c1)N1CCCC1=O)c1ccccc1 (stereo not given)	-3.129%
CN(CC(=O)N1CC(Oc2ccccc2Cl)C1)Cc1ccncc1	-2.119%
Cc1ncc(CC(=O)N2CCC3(CCC(=O)N(CCO)C3)CC2)c(=O)[nH]1	13.05%
CCN1CC(=O)NCC12CCN(C(=O)c1ccco1)C2.O=C(O)C(F)(F)F (stereo not given)	-12.24%
CCN1CCC2(CC1)CC(NC(=O)c1ccnnc1)c1ccccc12.O=C(O)C(F)(F)F (stereo not given)	-6.669%
CCC[C@@H]1CN(Cc2cc3c(cc2OC)OCO3)C[C@H]1C(=O)O	5.15%
Cc1nc(CC(=O)N2CCC[C@H]2c2nc(C(C)C)no2)cs1	-12.82%
CC1CCCN(C(=O)c2cccc(CS(C)(=O)=O)c2)C1 (stereo not given)	-2.941%
CC(O)CN1CCN(C(=O)c2cccc(CC#N)c2)CC1 (stereo not given)	0.248%
Cc1cc(C)n(CC2CCCN2C(=O)c2ccc(N(C)C)nn2)n1 (stereo not given)	107%
Cc1cnn(CC2CCCN2Cc2coc(-c3cccs3)n2)c1 (stereo not given)	-13.53%
CNC(=O)C1CCN(Cc2cc3c(cc2O)CCC3)CC1	6.264%
NCCc1c(-c2ccc(F)cc2)[nH][nH]c1=O	105.4%
COCCNC(=O)c1sc2ccccc2c1C1CCC(CN)CC1.Cl (stereo not given)	140.8%
COCCCN1CCC(CNc2nccc(-c3cnn(C)c3)n2)C1 (stereo not given)	0.7819%
Cc1cc(C)n(CC2CN(CCc3ccncc3)CCO2)n1 (stereo not given)	-8.109%
O=C(O)C(F)(F)F.O=C(O)C(F)(F)F.O=C(c1ccncc1)N1CC[C@@H]2CN(C3CCOCC3)CCO[C@@H]2C1	103.2%
O=C(CC1CC1)NCc1cn2c(n1)CN(Cc1cccnc1)CC2.O=C(O)C(F)(F)F.O=C(O)C(F)(F)F	-16.83%
COc1ccc(C(C(=O)O)N2CCN(C3CCCCC3)CC2)cc1OC (stereo not given)	-12.55%
CCCc1cc(=O)n(CC(=O)NCCOC)c(-n2nc(C)cc2C)n1	110%
OCC1(O)CCN(c2ncccc2C(F)(F)F)CC1	1.862%
